Screening data from PubChem BioAssay.
HT1080NT lethal = qHTS for induction of synthetic lethality in tumor cells producing 2HG: qHTS for the HT-1080-NT fibrosarcoma cell line | 360,000 tested, 1.6% active | AID 686970, 2013 | HT-1080-NT fibrosarcoma viability, CellTiter-Glo ATP luminescence, 48 h | Potency, µM (series often up to 46.1 µM), without a hit: at the top dose activity, negative = less viability, usual class: cytotoxic;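 note: NT is the 2HG producing partner of a matched IDH1 knockdown line; 0% = DMSO-treated cells and -100% = media-only wells without cells; nearly all actives have a fitted effect of over 55% in size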
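HT-1080-NT; 750 cells/well; 5% FBS RPMI; 48 h compound, 37 degrees C; CellTiter-Glo luminescence; curve fitting and curve-class assignment.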
TGFb SMAD3 inh = qHTS for Inhibitors of TGF-b | AID 588855, 2011 | 410,000 tested, 1.2% active | HepG2 CAGA-GFP TGF-b/SMAD3 reporter, GFP fluorescence, 18 h; TGF-beta stimulated, 500 pg/mL final | Potency, µM (titrated, usually from 46.1 µM), inactives show at the highest dose activity, negative = inhibition, actives largely listed as inhibitors; note: % is set by controls: 0 for no effect and ±100 for the full control effect; nearly all actives have a fitted effect of over 65% in size
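Using HEPG2 CAGA-GFP reporter cells at 1000 cells/well, we pinned test compounds, stimulated with recombinant TGF-beta (500 pg/mL final) and measured total well GFP after 18 h.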
HepG2 tox = qHTS for Inhibitors of TGF-b: Cytotox Counterscreen; HepG2 CAGA-GFP viability, ATP luminescence, 18 h; Potency, µM (series often up to 46.1 µM), inactives show at the top dose activity change, negative = cytotoxicity, actives largely listed as cytotoxic; 410,000 tested, 0.76% active; AID 588856, 2011
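CellTiter-Glo luminescence gave cytotoxicity after 18 hours at 37 degrees C. The cells were HepG2 CAGA-GFP in 1% FBS DMEM, stimulated with 500 pg/mL TGF-beta after compound addition. %Activity was normalised to no-cell wells (complete cell-killing) and DMSO (no toxicity), and curves were fitted and classified.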
HT1080 IDH1KD tx = qHTS for induction of synthetic lethality in tumor cells producing 2HG: qHTS for the HT-1080-IDH1KD cell line; HT-1080 IDH1 knockdown viability, ATP luminescence, 48 h; Potency, µM (top dose mostly 46.1 µM), inactives show at the highest dose activity, negative = toxicity, actives largely listed as cytotoxic; 360,000 tested, 2% active; AID 686971, 2013;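 note: 0% = DMSO wells and -100% = cell-free medium wells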
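% activity derives from luminescence (CellTiter-Glo), normalised to DMSO and no-cell wells. HT-1080-IDH1KD cells, 750/well, had 48 h compound exposure at 37 °C.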
S2 tox = Viability Counterscreen for Primary qHTS for Inhibitors of ATXN expression; 400,000 tested, 0.49% active; AID 651635, 2014; Potency, µM (titrated, usually from 56.7 µM), actives largely listed as cytotoxic; S2 cells (HEK-293 line with an ATXN2-luciferase reporter) viability, CellTiter-Fluor protease fluorescence, 24 h; note: nearly all actives have a fitted effect of over 40% in size
ATXN2 expr inh = Primary qHTS for Inhibitors of ATXN expression; HEK-293 ATXN2-luciferase reporter, luminescence, 24 h; Potency, µM (series often up to 57 µM), for the others: top-dose activity change, negative = inhibition, usual class: inhibitors; 360,000 tested, 0.72% active; AID 1745845, 2022; note: % is set by controls: 0 for no effect and ±100 for the full control effect; nearly all actives have a fitted effect of over 55% in size
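ATXN2-luciferase reporter cells (luciferase flanked by upstream and downstream ATXN2 gene portions) were treated 24 h at 37 °C with compounds at up to 57 uM. SteadyGlo luminescence gave expression; GF-AFC fluorescence gave viability.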
Starred values were filed as active, the others as inactive; i = inactive; u = inconclusive; x = no result shown. Rows were chosen to be rich in hits. Some 3.9% of all compounds tested hit in one or more screens of this group. Calls come from the whole dose curve; as a rule, active = well fitted curve in the direction sought with a large enough effect; inconclusive = small, poorly fitted or top-dose-only effect, or another doubt; inactive = no such curve, though single readings can be large; an effect the other way counts as inactive or inconclusive. Potency is the fitted concentration of half-maximal effect.

SMILES	HT1080NT lethal	TGFb SMAD3 inh	HepG2 tox	HT1080 IDH1KD tx	S2 tox	ATXN2 expr inh
Oc1ccc(Br)cc1-c1nc2cnccn2c1NC1CCCC1	-13%	-28%	11µM*	-13%	i	-16%
O=C(N/N=C/c1cc(Br)ccc1OC(=O)c1ccc(Br)cc1)c1ccncc1	21µM*	-26%	-31%	u	i	u
S=c1[nH]nc(-c2ccc(Cl)cc2Cl)n1-c1ccc2c(c1)OCCO2	-5%	1%	11%	-4%	u	9%
Cc1cc(C)[n+]2[nH]c(N)c(N=Nc3ccccc3)c2n1	-12%	-13%	13µM*	-14%	u	2%
Cc1ccc(-n2[nH]c(C)c(C=Nc3ccc(C)cn3)c2=O)cc1	7.9µM*	-19%	4µM*	0%	i	3%
CC1=NN(c2ccc(C)cc2C)C(=O)C1C(c1ccccc1O)C1C(=O)N(c2ccc(C)cc2C)N=C1C (configuration not stated)	5%	1%	0%	8%	i	-5%
COc1cccc(CNC(=O)c2ccc(CSc3nc4ccncc4n3Cc3cccc(C)c3)cc2)c1	x	-52%	-19%	x	u	-20%
CN1CCN(c2nc(Nc3ccc(F)cc3)nc(Nc3ccc(F)cc3)n2)CC1	u	u	13µM*	u	u	25µM*
CCOc1ccc(CCNC(=O)CSCc2nc(-c3cccc(C)c3)oc2C)cc1OCC	x	u	-52%	x	x	x
CC1CN(CCCCOc2ccc(C(C)C)cc2)CC(C)O1 (configuration not stated)	0%	-5%	-21%	-11%	i	-15%
NNc1nc(-c2ccccc2)cc(-c2ccccc2O)n1	u	5%	-24%	13µM*	i	-37%
COc1cc2nc(CN(CCO)C3CS(=O)(=O)CC3O)nc(N3CCCCC3)c2cc1OC (configuration not stated)	x	x	x	x	i	x
Oc1ccc(-c2ccc(-c3cc(Nc4cccc(CNC5CC5)c4)n[nH]3)cc2)c(O)c1	x	x	x	x	x	2.4µM*
Cc1ccc2nc(SCC(=O)N3CCC4(CC3)CC4C(=O)Nc3ccc(F)c(F)c3)[nH]c2c1 (configuration not stated)	x	x	x	x	i	x
Cc1occc1C(=O)N/N=C/c1c(O)ccc2ccccc12	u	u	-15%	6.5µM*	i	u
CCOC(=O)c1ccc(NS(=O)(=O)c2ccc3[nH]c4c(c3c2)CCCCC4)cc1	x	u	25µM*	x	u	u
Cc1ccc(NC(=S)NC2CCSc3ccccc32)cc1C (configuration not stated)	-19%	16µM*	-11%	-10%	i	-30%
COC(=O)c1[nH]c2ccc(Br)cc2c1NC(=O)CN1CCN(C2CCCCC2)CC1	23µM*	u	-117%	18µM*	35µM*	18µM*
COc1cc(C=C2C(=O)C=CC2=O)ccc1O	15µM*	x	x	23µM*	x	13µM*
CN(C)CC/C=C1/c2cc(F)ccc2Sc2ccc(Cl)cc21	23µM*	u	i	16µM*	i	u
CCOC(=O)c1ccc(N2C(=O)c3n[nH]c(C)c3C2c2ccc(O)cc2)cc1 (configuration not stated)	-12%	-4%	4%	-12%	i	44%
COc1cccc(O)c1CN1CCC2(CC1)c1ccccc1[C@@H](NC(=O)c1ccsc1)[C@@H]2OC	x	x	x	x	i	x
CCN(CC)C(=O)CC(c1ccc(N(C)C)cc1)c1c(OC)cc(OC)c2ccc(=O)oc12 (configuration not stated)	3%	2%	3%	0%	u	-13%
Cc1cc(N/N=C/c2ccccc2Cl)nc(NCc2ccccc2)n1	u	-26%	-81%	u	i	-23%
O=C1CC(c2cccc(Br)c2)c2cc3c(cc2N1)CCC3 (configuration not stated)	4.5µM*	u	-71%	4.5µM*	u	-20%
SMILES	HT1080NT lethal	TGFb SMAD3 inh	HepG2 tox	HT1080 IDH1KD tx	S2 tox	ATXN2 expr inh
COCCn1c(C)cc(C(=O)CSc2n[nH]c(N)n2)c1C	0%	-8%	-12%	4%	i	12%
CCN(CC)c1ccc(-c2nnc(SCC(=O)NCc3ccco3)n2CC)cc1	x	-23%	-38%	x	x	x
Cc1ccc(-c2nc(-c3ccncc3)no2)cc1	14%	0%	-28%	0%	i	55%
COc1ccc(CN2CCOc3ccc(C(O)c4cccnc4)cc3C2)cc1O (configuration not stated)	x	x	x	x	i	x
COc1ccc(Cc2nn3c(-c4ccccc4OC)nnc3s2)cc1	-4%	-10%	-9%	1%	i	5%
CCN1C(=O)c2ccc(C(=O)NCc3ccco3)cc2C1=O	20%	-3%	5%	15%	0.16µM*	-17%
O=C1CC(N2CCN(c3ccc(O)cc3)CC2)C(=O)N1Cc1cccs1 (configuration not stated)	u	3%	-5%	u	u	-19%
C/C(=N\NC(=O)c1ccc(Cl)cc1)c1ccccn1	u	2µM*	-24%	u	u	u
Cc1ccc(C(=O)CSc2nnc(COc3ccccc3)o2)cc1	4%	-5%	6.3µM*	-7%	i	-6%
CCOC(=O)C1=C(CN2CCN(c3ccc(Cl)cc3)CC2)NC(=O)NC1c1ccc(OC)cc1 (configuration not stated)	x	-1%	-8%	x	i	-13%
COc1cccc(-n2nnnc2SCC(=O)Nc2ccccc2OC)c1	7%	4%	-11%	1%	i	-8%
CC(C)C[C@H](NC(=O)c1[nH]cnc1C(=O)N[C@@H](Cc1ccccc1)C(=O)OC(C)(C)C)C(=O)OC(C)(C)C	u	11µM*	-31%	u	x	u
CC1=CC(C)(C)N(S(=O)(=O)c2ccc(C)cc2)c2cc(C)ccc21	1µM*	u	-37%	1.3µM*	i	-10%
COc1ccc(-c2nn(-c3ccc(F)cc3)c3c2cnc2cc4c(cc23)OCO4)cc1	x	0%	-7%	x	i	12%
COc1ccccc1N1CCN(CC(O)COc2cc(OC)c(OC)c(OC)c2)CC1 (configuration not stated)	x	x	x	x	i	-4%
O=C(Nc1ccn(CCCNCC(c2ccccc2)c2ccccc2)c(=O)n1)OCc1ccccc1	u	16µM*	-116%	u	u	u
